Some test systems named below: S6K1; SBK1; SGK2; SGK3; SGK; SIK2; SIK; SLK.
Holding throughout (conditions): concentration: 1 μM, replicates: in singlicate; n = 1
The subject of assay [1] is RPS6KA4(Kin.Dom.1-N-terminal).
Assay [2] concerns RPS6KA4(Kin.Dom.2-C-terminal).
In assay [3] the test system is RPS6KA5(Kin.Dom.1-N-terminal).
The subject of assay [4] is RPS6KA5(Kin.Dom.2-C-terminal).
The test system of assay [5] is T1, RSK1(Kin.Dom.1-N-terminal).
T1 construct: gene RPS6KA1

Assay [6] deals with T2, RSK1(Kin.Dom.2-C-terminal).
T2 construct: gene RPS6KA1

For assay [7], the system named is T3, RSK2(Kin.Dom.1-N-terminal).
T3 construct: gene RPS6KA3

For assay [8], the system named is T4, RSK2(Kin.Dom.2-C-terminal).
T4 construct: gene RPS6KA3

Assay [9] has as its system T5, RSK3(Kin.Dom.1-N-terminal).
T5 construct: gene RPS6KA2

Assay [10] deals with T6, RSK3(Kin.Dom.2-C-terminal).
T6 construct: gene RPS6KA2

Assay [11] deals with T7, RSK4(Kin.Dom.1-N-terminal).
T7 construct: gene RPS6KA6

Assay [12] has as its system T8, RSK4(Kin.Dom.2-C-terminal).
T8 construct: gene RPS6KA6
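Note: KINOMEscan kinase panel screen.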

Take `Cc1ccc(C)c(NC(=O)NC2CCN(c3ccnc(Nc4ccc(F)cc4)n3)C2)c1` (stereo not drawn) [GSK1379720]: the “%Inh” value in assay [1] came out at 8%; in assay [2], 0%; in assay [3], 0%; in assay [4] it was 22%; in [5] it was 13%; in assay [6] it was 0%. Also, the “%Inh” value in assay [7] is on record as 3%; in assay [8], 0%; in assay [9], 0%; in assay [10], 0%; in assay [11] it was 0%; in [12], 6%. In addition, the “%Inh” value in the assay on S6K1 worked out at 8%; in the assay with SBK1 it was 1%; with SGK2, 2%; in the assay on SGK3, 0%; in the assay on SGK it was 0%; in the assay with SIK2, 0%. Moreover, the “%Inh” value in the assay on SIK and with SLK was 0% in each case.

`CNC(=O)c1ccccc1Nc1nc(Nc2ccc(N3CCOCC3)cc2)ncc1Cl.Cl` [GSK1576028]: the “%Inh” value in assay [1] came out at 99.7%; in assay [2] it was 0%; in assay [3], 90%; in assay [4] it was 44%; in assay [5] it was 100%; in assay [6], 54%. Moreover, the “%Inh” value is on record as 100% in assay [7]; 0% in assay [8]; 99.3% in assay [9]; 25% in assay [10]; 99.3% in [11]; 38% in assay [12]. Further, the “%Inh” value in the assay with S6K1 worked out at 97%; with SBK1, 90.5%; with SGK2, 50%; in the assay on SGK3 it was 87%; with SGK it was 97.1%; in the assay on SIK2, 92.4%. The “%Inh” value with SIK amounted to 99%; in the assay with SLK, 99.5%.

Consider `Cc1cccc(NC(=O)Nc2ccc(Oc3ncnc4ccn(C)c34)cc2)c1`, for which the “%Inh” value in [1], in assay [2], in assay [3], in [4], in assay [5] and in [6] was 0% each time. Moreover, the “%Inh” value is listed as 0% in [7]; 2% in assay [8]; 0% in assay [9]; 0% in [10]; 0% in [11]; 0% in [12]. The “%Inh” value with S6K1 turned out to be 0%; in the assay on SBK1 it was 0%; in the assay with SGK2, 0%; with SGK3, 0%; with SGK, 0%; in the assay with SIK2, 7%. For the same molecule, the “%Inh” value came to 10% with SIK and 0% with SLK.

On to `COc1cc(Nc2nccc(-c3c(-c4cccc(NC(=O)c5c(F)cccc5F)c4)nn4ncccc34)n2)cc(OC)c1OC` [GSK327238], for which the “%Inh” value in [1] was 55%; in assay [2] it was 0%; in [3] it was 43%; in [4], 3%; in [5] it was 97.3%; in assay [6], 25%. The “%Inh” value in assay [7] is given as 84%; in [8] it was 0%; in [9] it was 96.8%; in assay [10], 0%; in [11] it was 10%; in assay [12], 6%. Besides, the “%Inh” value was determined as 38% with S6K1; 28% in the assay with SBK1; 0% with SGK2; 1% in the assay on SGK3; 0% in the assay on SGK; 26% with SIK2. Further, the “%Inh” value in the assay with SIK is 78%; with SLK, 99.2%.

For `O=C(Nc1n[nH]c2cc(-c3ccoc3)ccc12)C1CC1` [SB-738481], the “%Inh” value was found to be 0% in [1]; 11% in assay [2]; 0% in [3]; 0% in assay [4]; 12% in assay [5]; 0% in assay [6]. In addition, the “%Inh” value is reported as 1% in assay [7]; 0% in assay [8]; 0% in assay [9]; 2% in assay [10]; 3% in assay [11]; 1% in assay [12]. The “%Inh” value with S6K1 stood at 36%; in the assay with SBK1, 0%; in the assay with SGK2 it was 5%; with SGK3, 28%; in the assay with SGK, 1%; with SIK2, 0%. The “%Inh” value in the assay with SIK turned out to be 0%; in the assay with SLK, 2%.

Consider `Cc1ccc(C(=O)N2CC[C@@H](O)C2)cc1-n1c(C)cc(OCc2ccc(F)cc2F)c(Br)c1=O`, for which the “%Inh” value was 2% in [1]; 0% in assay [2]; 0% in [3]; 0% in [4]; 0% in [5]; 0% in assay [6]. The “%Inh” value in assay [7] worked out at 0%; in assay [8], 0%; in assay [9], 0%; in assay [10] it was 18%; in [11] it was 0%; in [12], 2%. Moreover, the “%Inh” value is on record as 0% with S6K1; 0% with SBK1; 0% in the assay on SGK2; 0% in the assay on SGK3; 0% in the assay on SGK; 27% with SIK2. Further, the “%Inh” value in the assay with SIK is recorded as 4%; in the assay with SLK, 0%.

`COc1ccc(-c2coc3ccc(-c4nnc(SCc5ccc(OC)c(C(F)(F)F)c5)o4)cc23)cc1`: the “%Inh” value turned out to be 9% in assay [1]; 15% in [2]; 0% in assay [3]; 0% in assay [4]; 1% in assay [5]; 17% in assay [6]. The “%Inh” value in [7] is listed as 14%; in [8] it was 19%; in assay [9], 16%; in [10], 19%; in assay [11] it was 25%; in assay [12], 16%. The “%Inh” value came to 0% in the assay on S6K1; 0% in the assay on SBK1; 6% with SGK2; 28% in the assay on SGK3; 0% with SGK; 21% in the assay on SIK2. Besides, the “%Inh” value in the assay with SIK was determined as 10%; with SLK it was 9%.

Turning to `CCn1c(-c2nonc2N)nc2c(C#CC(C)(C)O)nc(OC[C@H](N)c3ccccc3)cc21` [GSK943949], the “%Inh” value in assay [1] turned out to be 0%; in assay [2], 57%; in assay [3], 6%; in assay [4], 0%; in assay [5], 59%; in [6], 0%. The “%Inh” value in assay [7], in [8], in assay [9], in [10], in assay [11] and in [12] was 0% throughout. For the same molecule, the “%Inh” value with S6K1 is given as 4%; with SBK1, 0%; in the assay with SGK2, 18%; in the assay with SGK3 it was 0%; in the assay with SGK, 6%; with SIK2 it was 0%. The results for the “%Inh” value with SIK and in the assay on SLK were 2% and 6%, respectively.

`COc1cccc(C(=O)Nc2cccc(Oc3ccc4nc(NC(=O)C5CC5)cn4n3)c2)c1`: the “%Inh” value in assay [1] worked out at 40%; in [2], 10%; in assay [3] it was 0%; in [4], 19%; in assay [5], 0%; in assay [6], 12%. In addition, the “%Inh” value was determined as 9% in assay [7]; 0% in assay [8]; 5% in [9]; 1% in assay [10]; 0% in assay [11]; 0% in assay [12]. In addition, the “%Inh” value in the assay on S6K1 came to 0%; in the assay on SBK1 it was 0%; with SGK2, 0%; in the assay on SGK3, 23%; in the assay with SGK, 0%; in the assay with SIK2, 27%. Further, the “%Inh” value amounted to 63% with SIK and 49% with SLK.

These data come from paper PMC5540273 (PLoS ONE, 2017).
